The text below walks through data of PubChem BioAssay (NCATS).

Inconclusive results are not listed. Activity calls are given as the source filed them. Calls follow the shape of the dose curve; as a rule, active = well fitted curve in the direction sought with a large enough effect; inconclusive = small, poorly fitted or top-dose-only effect, or another doubt; inactive = no such curve, though single readings can be large; an effect the other way counts as inactive or inconclusive.

Chain of Nuclear receptor subfamily 1 group I member 3 (Homo sapiens) (Q14994 whole entry, looked up): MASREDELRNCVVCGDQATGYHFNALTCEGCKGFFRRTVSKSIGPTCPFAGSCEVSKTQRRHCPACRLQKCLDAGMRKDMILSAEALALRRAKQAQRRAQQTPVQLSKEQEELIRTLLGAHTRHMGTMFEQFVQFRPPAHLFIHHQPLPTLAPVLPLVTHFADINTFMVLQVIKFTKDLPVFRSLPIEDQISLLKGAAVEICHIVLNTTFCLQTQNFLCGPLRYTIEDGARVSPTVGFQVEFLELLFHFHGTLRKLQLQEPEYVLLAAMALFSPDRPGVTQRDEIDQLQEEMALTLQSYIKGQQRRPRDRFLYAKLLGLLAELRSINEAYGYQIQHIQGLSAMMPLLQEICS

System in the first test: not listed separately
Briefly: J3T Cancer Cell Toxicity qHTS against the NCATS CANVASS Library (AID 1347371). Also: potency is read from the fitted curve at half-maximal effect.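 As to activity change, negative = cytotoxicity: J3T is a canine glioma cancer cell line seeded at 500 cells per well; % is scaled to controls: 0 for no effect and ±100 for the full control effect.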 The settings on record: J3T dog glioma viability, ATP luminescence, 72 h; series mostly up to 46.1 µM; activity change, negative = cytotoxicity: at the top concentration. Put shortly:
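Cytotoxicity read as CellTiterGlo ATP luminescence after 72 h incubation (37C, 5% CO2) of J3T canine glioma cells (500/well) with an 11-point compound series.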
A general note: qHTS replaces the single test concentration by a dilution series.
In the case of `CC1=CC2CC[C@@H]3[C@@H](C)C[C@H](C)[C@@H](C1)N23` (some centres undefined), the “activity change, negative = cytotoxicity” value is 3.51% (inactive).
The same measure, in the same setting: the same measure for `CC=C1CN(C=O)[C@H]2C[C@@H]1[C@@H](C(=O)OC)[C@@]13CCOC21Nc1ccccc13` (some centres undefined): -17.3% (inactive).
With `C[C@@H]1CC[C@@H](c2ccoc2)N2C[C@@]3(CC[C@@H]12)CS[C@@]1(CC[C@H]2[C@H](C)CC[C@@H](c4ccoc4)N2[C@@H]1O)C3`, the Potency is 9.35 µM (active).
Regarding `CCN1C[C@]2(C)CC[C@@H](O)[C@]34C1[C@H](C[C@H]23)C12CCC(CC14)[C@](O)(CO)[C@H]2O` (some centres undefined), the result was inactive.
In the case of `CO[C@@H](/C=C/CC/C=C/C(=O)O)[C@@H](O)[C@H](C)[C@@H](O)/C(C)=C/[C@H](C)C(=O)CCCC1CC(=O)NC(=O)C1`, the “activity change, negative = cytotoxicity” value is 2.12% (inactive).
Still for that read-out and setting: the same measure for `CCCC[C@@H]1CC[C@H]2CCCC(CCC)N12` (some centres undefined): -6.6% (inactive); for `C[C@]12CC(O)C3[C@@H](CCC4C[C@@H](O)CC[C@@]43CO)[C@@]1(O)CCC2C1=CC(=O)OC1` (some centres undefined): -0.114% (inactive); for `CO[C@@H](/C=C/CC/C=C/C(=O)O)[C@@H](O)[C@H](C)/C=C(\C)[C@@H](O)[C@H](C)C(=O)CCCC1CC(=O)NC(=O)C1`: -4.47% (inactive).
In the case of `O=C(c1ccccc1O)c1[nH]c(Cl)c(Cl)c1-n1c(C(=O)c2ccccc2O)cc(Cl)c1Cl`, the Potency was 2.96 µM (active).
For the molecule `CC[C@@H]1CN2CC[C@@]3(O)C(=Nc4cccc(OC)c43)[C@@H]2C[C@@H]1/C(=C\OC)C(=O)OC`, the “activity change, negative = cytotoxicity” value was 14% (inactive).
Still for that read-out and setting: the same measure for `c1ccc2c3c([nH]c2c1)CNCC3`: -11.8% (inactive); for `CNCCc1ccccc1`: -5.58% (inactive); for `CO[C@H](c1ccccc1)[C@H]1NC(=O)C(C)NC(=O)C(C[C@@H](C)CO)N(C)C(=O)[C@@H](C(O)c2cn(C(C)(C)C3CO3)c3ccccc23)NC(=O)C(C(C)C=C(C)C)NC(=O)C(CC(C)C)N(C)C(=O)C(C(C)C)NC1=O` (some centres undefined): -1.85% [at 27.5 µM] (inactive).
Same read-out and setting: the same measure for `CC1=CC(=O)C2=C(C)C[C@H](O)[C@@H]3[C@H](OC(=O)[C@@H]3C)[C@@H]12`: 1.69% (inactive); for `CCN1C[C@]2(C)CC[C@H](O)[C@]34C1C(C[C@H]23)[C@@]12CC[C@H](CC14)[C@](O)(COC(=O)c1ccc(OC)c(OC)c1)[C@H]2O` (some centres undefined): -9.33% (inactive).
For the molecule `CCC(=O)CCCCC[C@@H]1NC(=O)[C@H]2CCCCN2C(=O)[C@H]([C@@H](C)CC)NC(=O)[C@H](Cc2cn(OC)c3ccccc23)NC1=O`, the Potency was 5.9 µM (active).

A further test concerns the target Nuclear receptor subfamily 1 group I member 3 (Homo sapiens) (UniProt Q14994). The test can be described thus: qHTS for Constitutive Androstane Receptor (CAR) Antagonist screened against the NCATS CANVASS Library (AID 1347372). Also: potency is read from the fitted curve at half-maximal effect.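 As to activity change, negative = inhibition: cells stimulated with 50 nM CITCO agonist so inhibition reflects antagonism; % is scaled to controls: 0 for no effect and ±100 for the full control effect.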 The settings on record: HepG2-hCAR-CYP2B6 luciferase, CITCO-stimulated antagonist mode; series mostly up to 46.1 µM; activity change, negative = inhibition: at the top concentration. Put shortly: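 Antagonist mode: compound added alongside 50 nM CITCO to HepG2-hCAR-CYP2B6 reporter cells, 24hr at 37C. Viability by CellTiter-Fluor fluorescence, then CAR-driven luciferase by ONE-Glo luminescence.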
With `CC1=CC2CC[C@@H]3[C@@H](C)C[C@H](C)[C@@H](C1)N23` (some centres undefined), the “activity change, negative = inhibition” value was -4.62% (inactive).
With `CC=C1CN(C=O)[C@H]2C[C@@H]1[C@@H](C(=O)OC)[C@@]13CCOC21Nc1ccccc13` (some centres undefined), the “activity change, negative = inhibition” value is -1.53% (inactive).
For the molecule `C[C@@H]1CC[C@@H](c2ccoc2)N2C[C@@]3(CC[C@@H]12)CS[C@@]1(CC[C@H]2[C@H](C)CC[C@@H](c4ccoc4)N2[C@@H]1O)C3`, the Potency was 8.31 µM (active).
As for `CO[C@@H](/C=C/CC/C=C/C(=O)O)[C@@H](O)[C@H](C)[C@@H](O)/C(C)=C/[C@H](C)C(=O)CCCC1CC(=O)NC(=O)C1`, the “activity change, negative = inhibition” value was 2.95% (inactive).
On the same count and under the same terms, the same measure for `CCCC[C@@H]1CC[C@H]2CCCC(CCC)N12` (some centres undefined): 20.1% (inactive); for `C[C@]12CC(O)C3[C@@H](CCC4C[C@@H](O)CC[C@@]43CO)[C@@]1(O)CCC2C1=CC(=O)OC1` (some centres undefined): 3.71% (inactive); for `CO[C@@H](/C=C/CC/C=C/C(=O)O)[C@@H](O)[C@H](C)/C=C(\C)[C@@H](O)[C@H](C)C(=O)CCCC1CC(=O)NC(=O)C1`: 6.93% (inactive).
`O=C(c1ccccc1O)c1[nH]c(Cl)c(Cl)c1-n1c(C(=O)c2ccccc2O)cc(Cl)c1Cl`: the Potency is 3.71 µM (active).
`CC[C@@H]1CN2CC[C@@]3(O)C(=Nc4cccc(OC)c43)[C@@H]2C[C@@H]1/C(=C\OC)C(=O)OC`: the “activity change, negative = inhibition” value was 7.07% (inactive).
Still for that read-out and setting: in the case of `c1ccc2c3c([nH]c2c1)CNCC3` it was 45.5% (inactive).
On the same count and under the same terms, the same measure for `CNCCc1ccccc1`: -4.33% (inactive).
`CCCCC[C@@H]1OC(=O)[C@@H](C)N(C)C(=O)[C@H](CCCCC)OC(=O)C(C)N(C)C(=O)[C@H](CCCCC)OC(=O)[C@@H](C)N(C)C(=O)[C@H](CCCCC)OC(=O)C(C)N(C)C1=O` (some centres undefined): the Potency was 11.7 µM (active).
Take `CO[C@H](c1ccccc1)[C@H]1NC(=O)C(C)NC(=O)C(C[C@@H](C)CO)N(C)C(=O)[C@@H](C(O)c2cn(C(C)(C)C3CO3)c3ccccc23)NC(=O)C(C(C)C=C(C)C)NC(=O)C(CC(C)C)N(C)C(=O)C(C(C)C)NC1=O` (some centres undefined): the “activity change, negative = inhibition” value is -12.1% [at 27.5 µM] (inactive).
Consider `CC1=CC(=O)C2=C(C)C[C@H](O)[C@@H]3[C@H](OC(=O)[C@@H]3C)[C@@H]12`, for which the “activity change, negative = inhibition” value was 33.8% (inactive).
With `CCN1C[C@]2(C)CC[C@H](O)[C@]34C1C(C[C@H]23)[C@@]12CC[C@H](CC14)[C@](O)(COC(=O)c1ccc(OC)c(OC)c1)[C@H]2O` (some centres undefined), the “activity change, negative = inhibition” value is 4% (inactive).
For `CCC(=O)CCCCC[C@@H]1NC(=O)[C@H]2CCCCN2C(=O)[C@H]([C@@H](C)CC)NC(=O)[C@H](Cc2cn(OC)c3ccccc23)NC1=O`, the Potency is 2.34 µM (active).

The next test shares this target. The test can be described thus: qHTS for Constitutive Androstane Receptor (CAR) Agonist screened against the NCATS CANVASS Library (AID 1347373).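 Also: every well also contained 1.5 µM PK11195 alongside the test compound; 0% is about no effect.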 The settings on record: HepG2-hCAR-CYP2B6 luciferase reporter, ONE-Glo luminescence; series mostly up to 46.1 µM; activation: at the top concentration. A digest of the protocol:
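Agonist mode with 1.5uM PK11195 present: compounds for 24hr on HepG2-hCAR-CYP2B6 cells. CellTiter-Fluor fluorescence (ex 405, em 540 nm) gives viability; ONE-Glo luminescence reports CAR activation.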
As to `CC1=CC2CC[C@@H]3[C@@H](C)C[C@H](C)[C@@H](C1)N23` (some centres undefined), the “activation” value was -2.21% (inactive).
As to `CC=C1CN(C=O)[C@H]2C[C@@H]1[C@@H](C(=O)OC)[C@@]13CCOC21Nc1ccccc13` (some centres undefined), the “activation” value was -2.19% (inactive).
Turning to `C[C@@H]1CC[C@@H](c2ccoc2)N2C[C@@]3(CC[C@@H]12)CS[C@@]1(CC[C@H]2[C@H](C)CC[C@@H](c4ccoc4)N2[C@@H]1O)C3`, the “activation” value was -25.3% (inactive).
Same read-out and setting: the same measure for `CCN1C[C@]2(C)CC[C@@H](O)[C@]34C1[C@H](C[C@H]23)C12CCC(CC14)[C@](O)(CO)[C@H]2O` (some centres undefined): -5.88% (inactive); for `CO[C@@H](/C=C/CC/C=C/C(=O)O)[C@@H](O)[C@H](C)[C@@H](O)/C(C)=C/[C@H](C)C(=O)CCCC1CC(=O)NC(=O)C1`: 6.91% (inactive).
On the same count and under the same terms, the same measure for `CCCC[C@@H]1CC[C@H]2CCCC(CCC)N12` (some centres undefined): 5.8% (inactive); for `C[C@]12CC(O)C3[C@@H](CCC4C[C@@H](O)CC[C@@]43CO)[C@@]1(O)CCC2C1=CC(=O)OC1` (some centres undefined): 2.67% (inactive).
Still for that read-out and setting: in the case of `CO[C@@H](/C=C/CC/C=C/C(=O)O)[C@@H](O)[C@H](C)/C=C(\C)[C@@H](O)[C@H](C)C(=O)CCCC1CC(=O)NC(=O)C1` it was 2.58% (inactive); in that of `O=C(c1ccccc1O)c1[nH]c(Cl)c(Cl)c1-n1c(C(=O)c2ccccc2O)cc(Cl)c1Cl`, -9.29% (inactive).
Take `CC[C@@H]1CN2CC[C@@]3(O)C(=Nc4cccc(OC)c43)[C@@H]2C[C@@H]1/C(=C\OC)C(=O)OC`: the “activation” value is -3.97% (inactive).
On to `c1ccc2c3c([nH]c2c1)CNCC3`, for which the “activation” value is 15.4% (inactive).
Still for that read-out and setting: in the case of `CNCCc1ccccc1` it was 1.22% (inactive); in that of `CCCCC[C@@H]1OC(=O)[C@@H](C)N(C)C(=O)[C@H](CCCCC)OC(=O)C(C)N(C)C(=O)[C@H](CCCCC)OC(=O)[C@@H](C)N(C)C(=O)[C@H](CCCCC)OC(=O)C(C)N(C)C1=O` (some centres undefined), -12.4% (inactive).
In the case of `CO[C@H](c1ccccc1)[C@H]1NC(=O)C(C)NC(=O)C(C[C@@H](C)CO)N(C)C(=O)[C@@H](C(O)c2cn(C(C)(C)C3CO3)c3ccccc23)NC(=O)C(C(C)C=C(C)C)NC(=O)C(CC(C)C)N(C)C(=O)C(C(C)C)NC1=O` (some centres undefined), the “activation” value was -0.548% [at 27.5 µM] (inactive).
Turning to `CC1=CC(=O)C2=C(C)C[C@H](O)[C@@H]3[C@H](OC(=O)[C@@H]3C)[C@@H]12`, the “activation” value is 5.83% (inactive).
On the same count and under the same terms, in the case of `CCN1C[C@]2(C)CC[C@H](O)[C@]34C1C(C[C@H]23)[C@@]12CC[C@H](CC14)[C@](O)(COC(=O)c1ccc(OC)c(OC)c1)[C@H]2O` (some centres undefined) it was -3.5% (inactive); in that of `CCC(=O)CCCCC[C@@H]1NC(=O)[C@H]2CCCCN2C(=O)[C@H]([C@@H](C)CC)NC(=O)[C@H](Cc2cn(OC)c3ccccc23)NC1=O`, -29.6% (inactive).
